# Bioassay records as filed in PubChem.
# Rab9 promoter act = activates the Rab9 promoter; Potency, µM (highest dose often 9.22 µM), inactives show at the top dose activation, negative = inhibition, actives largely listed as activators; 320,000 compounds, 2.8% hits; Huh7 Rab9 promoter-luciferase reporter, luminescence, 24 h; also: % of control where 0% means no effect; nearly all actives have a fitted effect of over 60% in size
#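 Using Huh7 cells stably transfected with Rab9 promoter–luciferase, compounds were incubated 24 h at 37 °C, 5% CO2; luciferase luminescence was read 10 min after reagent addition.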
# FLuc modulator = firefly luciferase modulation, counter-screen for miR-21 project; P08659; purified FLuc, Km substrates, luminescence inhibition; Potency, µM (highest dose often 57.5 µM), for the others: at the highest dose activity change, negative = inhibition, usual class: inhibitors; 360,000 compounds, 6.9% hits; AID 588342;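 also: plate controls were vehicle for no effect and reference inhibitor for full effect; nearly all actives have a fitted effect of over 55% in size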
# Target sequence (P08659 whole entry, looked up): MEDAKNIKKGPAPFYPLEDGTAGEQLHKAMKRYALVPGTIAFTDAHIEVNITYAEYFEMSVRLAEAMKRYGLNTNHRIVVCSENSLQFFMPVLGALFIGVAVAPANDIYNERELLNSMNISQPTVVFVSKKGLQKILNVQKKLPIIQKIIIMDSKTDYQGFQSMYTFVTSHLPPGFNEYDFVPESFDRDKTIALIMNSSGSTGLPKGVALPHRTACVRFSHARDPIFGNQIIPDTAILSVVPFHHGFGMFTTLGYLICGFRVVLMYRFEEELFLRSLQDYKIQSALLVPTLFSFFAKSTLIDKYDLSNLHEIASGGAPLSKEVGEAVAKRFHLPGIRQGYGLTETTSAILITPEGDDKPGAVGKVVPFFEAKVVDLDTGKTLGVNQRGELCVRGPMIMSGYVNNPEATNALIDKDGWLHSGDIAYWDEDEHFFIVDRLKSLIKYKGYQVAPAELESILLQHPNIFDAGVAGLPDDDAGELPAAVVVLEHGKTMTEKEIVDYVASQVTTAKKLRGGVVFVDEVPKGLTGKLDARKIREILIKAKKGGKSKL
#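 Purified P. pyralis luciferase, 10 nM final, with Km-level 10 uM D-luciferin and 10 uM ATP in 50 mM Tris acetate pH 7.5, 10 mM Mg acetate, 0.01% Tween-20, 0.05% BSA; 6-point qHTS titration about 60 µM downward; luminescence read.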
# NPC1 prom act = NPC1 promoter activation; Huh7 NPC1 promoter luciferase reporter, 24 h; Potency, µM (series often up to 9.22 µM), without a hit: at the highest dose activation, hits mostly activators; 320,000 compounds, 2.4% hits; AID 485313; also: % of control where 0% means no effect; nearly all actives have a fitted effect of over 60% in size
#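 Compounds in DMSO were transferred onto Huh7 NPC1-luciferase reporter cells pre-incubated 2 h; after 24 h at 37 °C, Amplite reagent was dispensed and luminescence recorded 10 min later.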
# SMN2 splice up = SMN2 splice variant enhancement. HEK293 SMN2-luciferase splicing reporter, luminescence, 30-36 h. Potency, µM (series often up to 46.1 µM), without a hit: at the top dose activity change, positive = activation, actives largely listed as activators. 210,000 compounds, 2.8% hits; also: % of control where 0% means no effect; nearly all actives have a fitted effect of over 55% in size
#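 qHTS luciferase splicing reporter: luminescence rises when SMN2 exon 7 is included in transfected HEK293 cells. Compound exposure lasted 30-36 h at 37C, with 4.5 mM final sodium butyrate as control, followed by a ONE-Glo read.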
# KinaseGlo FLuc = counter-screen: inhibitors of Kinase-Glo firefly luciferase. Q27757. Kinase-Glo luciferase, ATP luminescence, 8 min. Potency, µM (highest dose often 38.3 µM), for inactives: at the highest dose activity change, negative = inhibition, hits mostly inhibitors. 200,000 compounds, 0.28% hits; also: % is scaled to controls: 0 for no effect and ±100 for the full control effect; nearly all actives have a fitted effect of over 60% in size
#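 Kinase-Glo luciferase light output from ATP and luciferin was measured with 10 uM ATP, within the enzyme's linear range. Buffer: 50 mM imidazole pH 7.2, 50 mM KCl, 7 mM MgCl2, 0.01% Tween 20, 0.05% BSA; luminescence read after 8 min at ambient temperature.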
# * hit, by the source's call; ? = inconclusive; . = no result given; [ ] = another dose, or the depositor's remark. An excerpt weighted towards active compounds, which were near 7.3% of everything screened. Calls follow the shape of the dose curve; as a rule, active = well fitted curve in the direction sought with a large enough effect; inconclusive = small, poorly fitted or top-dose-only effect, or another doubt; inactive = no such curve, though single readings can be large; an effect the other way counts as inactive or inconclusive. Potency is read from the fitted curve at half-maximal effect.
SMILES,Rab9 promoter act,FLuc modulator,NPC1 prom act,SMN2 splice up,KinaseGlo FLuc
O=C(COc1ccccc1)Nc1nc(-c2ccncc2)cs1,2.2%,?,3.3%,.,.
O=c1oc2cc(N=Cc3ccc4c(c3)OCO4)ccc2c2ccccc12,.,.,.,7.2%[9.22 µM],-4.1%[7.66 µM]
Cc1ccc(CCNC(=O)c2ccc(Cn3c(=O)c4cccn4c4cccnc43)cc2)cc1,.,1.7%,.,.,.
COc1cc(N2CCCC2)c(OC)cc1/C=C(/C#N)c1cccc(F)c1,-0.4%,-12.1%,6.1%,11.8%,-5.3%
CC(C)(C)c1ccc(OCC(=O)NNC(=S)NC(=O)c2ccccc2[N+](=O)[O-])c(Br)c1,-1.7%,26.9µM*,1.0%,.,.
CCN(CC)S(=O)(=O)c1cc(NC(=O)C2Cc3ccccc3C(=O)O2)ccc1C (stereo not given),?,16.9µM*,?,.,.
CN1CCOc2ccc(S(=O)(=O)N3CCN(S(=O)(=O)c4c(F)cccc4F)CC3)cc21,?,21.3µM*,?,.,.
O=C(Nc1ccc(N2CCCC2)cc1)c1cccc(F)c1,0.316µM*,1.35µM*,0.355µM*,0.631µM*,?
CC(C)(C)C(=O)Nc1nnc(SCc2cccc(F)c2)s1,2µM*,19µM*,?,?,-2.6%
Cc1ccc(NC(=O)c2cc3ccccc3oc2=O)cc1S(=O)(=O)N(C)C,-33.6%,0.0757µM*,-27.9%,.,.
C/C=C/c1ccc(OCC(=O)O)c(OC)c1,1.1%,3.2%,-6.2%,.,.
Cc1cc(NC(=O)c2oc3ccccc3c2C)ccc1-n1cnnn1,4.3%,4.78µM*,19.5%,-10.4%,-0.6%
COC(=O)N/N=C/c1cccc(OCCSc2ccc(Cl)cc2)c1,27.1%,-27.5%,?,11.2µM*,1.4%
CCCC(=O)N=C1SC2CS(=O)(=O)CC2N1c1ccc(-c2nc3ccc(C)cc3s2)cc1 (stereo not given),3.98µM*,5.36µM*,3.55µM*,.,.
Cc1ccc(-c2nc3n(n2)Cc2ccccc2-3)cc1,3.16µM*,0.301µM*,3.55µM*,1.26µM*,?
CCC(=O)C1=C(c2ccc(OC)c(OC)c2)N(C(=O)CC)n2c(CC)nnc2S1,.,-5.1%,.,.,.
CCCN(CCC)C(=O)C1CCN(c2cc(C)nc3c(-c4ccc(Cl)cc4)c(C)nn23)CC1,.,-0.1%,.,1.9%,.
O=C(O)c1ccc(N/N=C/c2cccc(F)c2)cc1,0.501µM*,2.39µM*,0.501µM*,1µM*,-16.0%
CSc1cccc(NC(=O)c2ccc3c(c2)CCCN3S(C)(=O)=O)c1,.,12µM*,.,-11.2%,.
CC(C)(C)c1ccc(C(=O)NNC(=O)CCC(=O)Nc2ccccc2)cc1,6.3%,3.38µM*,10.6%,.,.
CN1CCN(C(=O)c2ccc(COc3ccc(Cl)cc3Cl)cc2)CC1,0.6%,12µM*,-1.8%,-4.4%,-2.3%
Cc1ccc(NC(=O)C(=O)NCC2CCCO2)cc1 (stereo not given),3.98µM*,?,?,14.1µM*,-5.0%
Cn1c(=O)n(C)c2cc(/C=N/NC(=O)c3ccc(Cl)cc3)ccc21,2.3%,-0.9%,-4.9%,.,.
COc1ccc(/C=C/C(=O)c2cc(Cl)cc(Cl)c2O)c(OC)c1,-3.0%,?,-3.8%,.,.
Cc1ccccc1-c1n[nH]c(=S)o1,9.0%,-16.8%,0.9%,6.5%,8.9%
SMILES,Rab9 promoter act,FLuc modulator,NPC1 prom act,SMN2 splice up,KinaseGlo FLuc
Cc1cccc(C(=O)OCc2cc(=O)oc3c(C)c(C)ccc23)c1O,?,1.0%,?,.,.
COc1ccc(/C=C/C(=O)Nc2cc(C)on2)cc1,1.58µM*,?,2.82µM*,10µM*,0.8%
CCOc1ccc(NC(=O)c2ccco2)c([N+](=O)[O-])c1,1.58µM*,2.39µM*,2µM*,14.1µM*,0.1%
COc1ccc2cc(-c3ccccc3F)ncc2c1,?,0.953µM*,1.41µM*,.,.
COc1ccc(C(=O)/C=C/Nc2cc(C)on2)cc1,2.51µM*,6.01µM*,2.24µM*,24.9%,-2.6%
Cc1ccc(Nc2nc(-c3ccccc3)c(CC(=O)O)s2)cc1,13.1%,13.5µM*,2.0%,2.1%,2.8%
COc1ccc(C(=O)Nc2cccc(-c3csc(C)n3)c2)cc1S(=O)(=O)N1CCCC1,1.1%,?,1.5%,.,.
C=CCNC(=O)/C(C#N)=C/c1ccc2c(c1)OCCO2,6.9%,12µM*,0.3%,-5.5%,-4.8%
O=C(O)c1c2c(nc3ccccc13)-c1ccccc1CC2,-1.7%,10.7µM*,-0.5%,.,-0.9%
CCN(CC)S(=O)(=O)c1cc(NC(=O)c2ccc(Br)s2)ccc1C,0.7%,12µM*,19.7%,-11.6%,3.3%
CCCCc1c(C)nc2cc(-c3ccco3)[nH]n2c1=O,?,12µM*,?,.,.
